From the supplement of paper PMC5940239

Columns and labels:
[1] = test system: Madurella mycetomatis MM55; details: 7 days
[2] = test system: Madurella mycetomatis MM55; experiment: IC90; higher = less potent; details: 7 days
[3] = test system: Madurella mycetomatis MM55; experiment: percent growth relative to solvent control; higher = less inhibition, active = 20 or less; details: 100 µM; 7 days

Row | Structure (SMILES) | IC50 [1] [µM] | IC90 [2] [µM] | percent growth [3]
1 | Cc1ccccc1CN1CCC(O)(c2ccc(Cl)c(C(F)(F)F)c2)CC1 | 35.5 | 56.3 | 1.71% (active)
2 | Cc1nc(-c2cccc(NCc3ccccc3)c2)[nH]c1C | 64 | 93.6 | 1.75% (active)
3 | c1ccc(Oc2ccc(-c3cc(N4CCNCC4)[nH]n3)cc2)cc1 | 35.1 | 81.3 | 0.718% (active)
4 | COc1ccc(CN2CCOc3ccc(C(C)(O)CN(C)C)cc3C2)cc1C (stereo unspecified) | 60.6 | 93.5 | 2.42% (active)
5 | O=C(Nc1nnc(-c2ccc(Cl)cc2)o1)c1cccc(C(F)(F)F)c1 | 10.6 | 39.2 | 3.76% (active)
6 | Cc1ccc2[nH]c(C3CCCNC3)c(-c3ccncc3)c2c1 (stereo unspecified) | 52.1 | 89.4 | 0.356% (active)
7 | c1ccc2c(c1)CN(CC1CC1)CC1(CCN(Cc3c[nH]c4cnccc34)CC1)O2 | 62.9 | 96 | 5.33% (active)
8 | O=C(COc1cccc(F)c1)Nc1nc(-c2ccccn2)cs1 | 8.85 | 16.1 | 0.599% (active)
9 | Cc1cc(NCC(C)C)c2n[nH]c(-c3ccccc3)c2n1 | 52.5 | 89.3 | -1.5% (active)
10 | NC(CC(=O)c1ccc(Cl)cc1Cl)C(Cl)(Cl)Cl (stereo unspecified) | 58.1 | 95 | 5.11% (active)
11 | CCOC(=O)c1c(NC(=O)c2c(F)c(F)c(F)c(F)c2F)sc(C(N)=O)c1C | 60.5 | 92.8 | 1.26% (active)
12 | CC(C)(C(=O)Nc1ccc(F)cc1)n1cc(-c2ccccc2F)cn1 | 56.2 | 96.1 | 6.9% (active)
13 | CCc1ccc(S(=O)(=O)Nc2cc(CN3CCN(CCC(C)C)CC3)ccc2C)cc1 | 59.9 | 91.5 | -0.809% (active)
14 | COc1ccc(-c2onc(C(F)(F)F)c2-c2ccc(Cl)cc2)c(O)c1 | 8.8 | 16.8 | 3.39% (active)
15 | c1ccc(-c2cc(N3CCCCC3)c3ccccc3n2)nc1 | 60 | 92.4 | 0.766% (active)
16 | CC(C)(C)c1ccc(N[C@@H]2CCCC[C@H]2NC(=O)c2ccco2)cc1 | 53 | 89.7 | -1.4% (active)
17 | COc1ccc(-c2cc(NC(=O)c3ccc(F)cc3Cl)ccc2OC)cc1 | 31.4 | 53 | 19.5% (active)
18 | CCOc1ccc2cc(-c3nn(CC4CCN(C)CC4)c4ncnc(N)c34)ccc2c1 | 51.8 | 87.8 | -3.52% (active)
19 | O=C1COCc2ccc(Br)cc2N1Cc1ccc(C(F)(F)F)cc1 | 45 | 95.4 | 9.1% (active)

Row | Structure (SMILES) | IC50 [1] [µM] | IC90 [2] [µM] | percent growth [3]
20 | Cc1cccc(Cn2ccc(NC(=O)c3ccc4c(c3)OCO4)n2)c1 | 60.1 | 90.7 | -0.936% (active)
21 | Cc1nc(-c2ccccn2)nc(N(C)CCc2ccccc2)c1Cl | 9.25 | 17.8 | 2.82% (active)
22 | O=C(Nc1cccc(Cl)c1)c1cnc(N2CCN(c3ccncc3)CC2)c(Cl)c1 | 9.3 | 19.6 | 6.08% (active)
23 | COc1ccc(-c2nnc3ccc(-c4cccc(C(C)C)c4)cn23)cc1OC | 40.6 | 86.2 | 2.59% (active)
24 | O=C(c1ccc(F)cc1)N(CCNc1ccccc1)c1ccccc1 | 66.8 | 100 | 6.35% (active)
25 | CN1CCC(NCc2cccc(-c3ccc(S(=O)(=O)NCc4ccccc4)cc3)c2)CC1 | 40.8 | 92 | 3.47% (active)
26 | O=C([C@@H](c1ccc(Cl)cc1)c1cccnc1)N1CCN(c2ccc(C(F)(F)F)cc2)CC1 | 1.35 | 3.4 | 4.17% (active)
27 | Cc1ncc(-c2ccnc(Nc3ccc(S(C)(=O)=O)cc3)n2)n1C(C)C | 65.9 | 96.9 | 6.23% (active)
28 | CCCn1nnc(NC(=O)COc2ccc(C3CCCCC3)cc2)n1 | 65.8 | 94.3 | 2.18% (active)
29 | CCCc1ccc(S(=O)(=O)Nc2ccc(CN3CCN(CC4CC4)CC3)cc2)cc1 | 63.1 | 91.8 | -0.983% (active)
30 | COc1cccc(-c2nc3c(N4CCCC4)cccc3n2CC2CCCN2)n1 (stereo unspecified) | 37.4 | 84 | -0.727% (active)
31 | CC(C)n1nc(-c2cc3c(Cl)cccc3[nH]2)c2c(N)ncnc21 | 52.5 | 89 | -3.21% (active)
32 | CC(C)(C)n1nc(-c2ccccc2)c2c(N)ncnc21 | 49.4 | 96.4 | 10.4% (active)
33 | CN1CCN(c2nccc3[nH]c(-c4cccc(F)c4)cc23)CC1 | 50.5 | 93 | 3.26% (active)
34 | N#CCN(CCCCN1CCN(c2ccc(F)cc2)CC1)C(=O)OCc1ccccc1 | 64.3 | 93.7 | 1.57% (active)
35 | O=C(Nc1ccc(N2CCNCC2)cc1)c1ccn2ncc(-c3cccc(Cl)c3)c2n1 | 2.95 | 4.9 | 8.12% (active)
36 | CCN(CC)CCCCCCNc1cc(OC)cc2c(C)ccnc12 | 9.8 | 17.8 | -1.36% (active)
37 | c1coc(CNc2nc(N3CCCCC3)nc3ccccc23)c1 | 10.2 | 15.5 | 1.16% (active)
